# Results: PubChem BioAssay
# Values joined by “and” are separate entries in the source; they are usually repeats but may differ in a detail not shown here. Equal entries are not always repeated. Records with an inconclusive call do not appear. For some of these results: Measured potencies and affinities stand elsewhere. Some compounds were tested as several samples or in several runs, with calls that do not always agree. Active and inactive are the calls of the source. Unless noted, no rule for the calls is given here.
# Experiments:
# [1] = yeast 75Q aggregation reduction – 75Q-TubU reporter (AID 1593); conditions: Yeast 75Q polyglutamine aggregation reporter
# [2] = restoration of touch response, mutant HTT neurons – whole organism, C. elegans mechanosensory neurons, N-terminal huntingtin (AID 1599); conditions: C. elegans polyQ-huntingtin mechanosensory neurons, stronger effect = higher value
# [3] = blockers of cytochrome c efflux from mitochondria – biochemical, purified mitochondria (AID 1603); conditions: stronger effect = lower value;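 also: mouse liver mitochondria challenged with calcium chloride; signal normalized to the plate average as 100%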
# [4] = polyglutamine aggregate formation blockers (AID 1604); conditions: polyglutamine-induced protein aggregation inhibition assay; stronger effect = higher value; tested at 2.5 µM
# [5] = glutamate transport activators, MN-1 cells, MN-1 cell line (AID 1612); conditions: MN-1 motor neuron cells, stronger effect = higher value;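 also: tested at 1 µM final; 0% = mean of DMSO vehicle wells on each plate; positive means more glutamate uptake than control and negative means less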
# [6] = GFP-Q80 aggregate reduction, neuronal-like cells, cell-based, NGF-treated PC12, GFPQ80 (AID 1614); conditions: PC12 NGF-treated GFP-polyQ80 inclusion reduction;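 also: lower means fewer inclusions and 0 means no inclusions at all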
# [7] = 75Q-TubH aggregate inhibition, S. cerevisiae, yeast (AID 1616); conditions: S. cerevisiae 75Q-TubH polyglutamine aggregation suppression; stronger effect = higher value
# [8] = tested on: Aerobactin synthetase IucA (Klebsiella pneumoniae hvKP1); experiment: IucA enzyme inhibition, primary screen, biochemical, Spectrum library (AID 1346200); conditions: malachite green pyrophosphate, A620, at 8 µM, stronger effect = lower value;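 also: 100% = wells without compound and 0% = wells lacking enzyme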
# [9] = P. berghei load reduction in hepatocytes – cell-based, HepG2, luciferase luminescence, HepG2 viability, primary screen (AID 624349; in the data active = parasite load remaining mostly below about 12%, no sharp cut-off; inactive = mostly above about 10%;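 also: 100% = mean of DMSO negative control wells on the same plate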); conditions: P. berghei liver stage in HepG2, luciferase luminescence, concentration not given here; parasite load remaining: stronger effect = lower value; viability: measured here: HepG2 viability without parasites
# [10] = viability loss with induced miR-34 in A549 – imaging, A549 dox-inducible miR-34, nuclei and caspase counts, primary screen (AID 1347080;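 active = compounds whose cell count with miR-34 switched on is under 0.7 times the count with it off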); conditions: A549 miR-34 inducible, Hoechst nuclei count, 48 h
# [11] = blockers of polyQ-driven CASP3 activation – cell-based (AID 1583); conditions: polyglutamine-induced caspase-3 activation, cell assay; stronger effect = higher value;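 tested at 10 µM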
# [12] = target: Mitogen-activated protein kinase 7 (Homo sapiens) (UniProt Q13164); experiment: Gal4-ERK5 driven luciferase induction – cell-based, HTS, primary screen (AID 1508626;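 active = luciferase signal above three times the same-plate solvent-only control wells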;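 also: luciferase driven by Gal4-ERK5 fusion binding five Gal4 sites before minimal TATA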); conditions: HeLa Gal4-ERK5 transactivation, 18 h, at 5 µM, stronger effect = higher value
# Mitogen-activated protein kinase 7 (Homo sapiens), sequence (Q13164 whole entry, looked up, the tested form may be a part): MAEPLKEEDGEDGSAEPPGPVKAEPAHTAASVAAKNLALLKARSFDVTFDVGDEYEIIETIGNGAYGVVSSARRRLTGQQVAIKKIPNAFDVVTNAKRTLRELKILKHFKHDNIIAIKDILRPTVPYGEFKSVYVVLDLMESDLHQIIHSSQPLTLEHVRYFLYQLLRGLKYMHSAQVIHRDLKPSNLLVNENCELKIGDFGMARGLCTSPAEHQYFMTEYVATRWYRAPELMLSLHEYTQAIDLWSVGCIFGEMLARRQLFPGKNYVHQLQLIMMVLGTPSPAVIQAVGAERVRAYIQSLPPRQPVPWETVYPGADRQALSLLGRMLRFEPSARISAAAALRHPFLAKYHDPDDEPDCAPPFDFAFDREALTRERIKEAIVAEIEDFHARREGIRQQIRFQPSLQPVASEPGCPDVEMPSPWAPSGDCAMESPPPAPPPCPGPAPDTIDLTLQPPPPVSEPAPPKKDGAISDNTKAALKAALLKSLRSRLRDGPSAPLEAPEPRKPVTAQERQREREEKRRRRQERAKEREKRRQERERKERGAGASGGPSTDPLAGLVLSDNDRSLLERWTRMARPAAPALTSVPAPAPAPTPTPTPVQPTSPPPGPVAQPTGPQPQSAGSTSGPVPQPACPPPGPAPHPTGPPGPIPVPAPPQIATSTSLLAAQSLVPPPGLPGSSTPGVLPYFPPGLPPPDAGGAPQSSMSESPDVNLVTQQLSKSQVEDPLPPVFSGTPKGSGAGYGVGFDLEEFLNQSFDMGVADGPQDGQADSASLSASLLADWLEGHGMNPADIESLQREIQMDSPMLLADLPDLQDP
# [13] = target: ATP-dependent translocase ABCB1 (Homo sapiens) (UniProt P08183); experiment: P-glycoprotein substrate transport blockade – cell-based (AID 377; in the data active = fluorescence slope change above about 50%); conditions: MDR1-expressing cells, fluorescent substrate accumulation slope; stronger effect = higher value; concentration not given here
# ATP-dependent translocase ABCB1 (Homo sapiens), sequence (P08183 whole entry, looked up): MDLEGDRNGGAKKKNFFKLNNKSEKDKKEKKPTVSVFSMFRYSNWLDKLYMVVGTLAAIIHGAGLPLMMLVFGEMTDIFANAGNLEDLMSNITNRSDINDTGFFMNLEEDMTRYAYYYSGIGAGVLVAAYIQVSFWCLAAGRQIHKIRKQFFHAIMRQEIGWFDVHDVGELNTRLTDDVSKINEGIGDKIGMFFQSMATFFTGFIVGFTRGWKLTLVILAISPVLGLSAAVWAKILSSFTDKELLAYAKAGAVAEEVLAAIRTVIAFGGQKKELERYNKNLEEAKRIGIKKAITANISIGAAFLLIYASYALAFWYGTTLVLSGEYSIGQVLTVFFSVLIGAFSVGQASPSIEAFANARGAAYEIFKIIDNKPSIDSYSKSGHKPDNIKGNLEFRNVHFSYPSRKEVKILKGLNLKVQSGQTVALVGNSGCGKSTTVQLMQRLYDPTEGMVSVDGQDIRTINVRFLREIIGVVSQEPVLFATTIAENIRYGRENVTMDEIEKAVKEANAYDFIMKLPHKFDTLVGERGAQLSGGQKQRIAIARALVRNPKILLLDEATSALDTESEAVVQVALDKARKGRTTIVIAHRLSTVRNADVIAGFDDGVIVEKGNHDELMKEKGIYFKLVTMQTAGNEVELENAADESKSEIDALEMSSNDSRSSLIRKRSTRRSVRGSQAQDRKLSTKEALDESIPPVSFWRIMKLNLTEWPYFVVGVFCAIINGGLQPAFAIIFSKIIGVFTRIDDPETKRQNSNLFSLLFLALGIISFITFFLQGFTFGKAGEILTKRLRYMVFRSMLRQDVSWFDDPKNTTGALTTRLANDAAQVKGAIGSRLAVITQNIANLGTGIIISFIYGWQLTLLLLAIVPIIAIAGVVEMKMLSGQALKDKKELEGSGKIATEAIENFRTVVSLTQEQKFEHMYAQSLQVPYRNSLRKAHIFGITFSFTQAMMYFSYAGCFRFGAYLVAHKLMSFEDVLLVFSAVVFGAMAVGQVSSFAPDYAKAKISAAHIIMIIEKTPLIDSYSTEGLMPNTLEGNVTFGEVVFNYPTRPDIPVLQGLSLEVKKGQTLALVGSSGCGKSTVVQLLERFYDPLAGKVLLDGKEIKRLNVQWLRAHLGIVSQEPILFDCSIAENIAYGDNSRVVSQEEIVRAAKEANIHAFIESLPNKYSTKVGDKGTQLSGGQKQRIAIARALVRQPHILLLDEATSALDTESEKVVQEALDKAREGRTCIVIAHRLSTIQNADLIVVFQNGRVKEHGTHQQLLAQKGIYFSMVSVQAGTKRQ
# [14] = compounds altering viability of human ES cells (AID 493140); conditions: human embryonic stem cell survival screen; stronger effect = higher value;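 also: cells exposed to compounds for four days before counting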
# [15] = tested on: Aerobactin synthetase IucA (Klebsiella pneumoniae, hypervirulent); experiment: biochemical IucA inhibition screen of LOPAC library by absorbance (AID 1346212); conditions: IucA enzyme assay, absorbance (OD) readout; stronger effect = lower value; concentration not given here;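 also: 100% = no compound wells and 0% = no enzyme wells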
# [16] = measured here: relative caspase fold change +Dox/-Dox
# [17] = measured here: total cells with miR-34 induction, stronger effect = lower value
# [18] = measured here: total cells without miR-34 induction
smiles,measurement,setting,value
C[C@H]1O[C@@H](O[C@H]2[C@@H](O)C[C@H](O[C@H]3[C@@H](O)C[C@H](O[C@H]4CC[C@]5(C)C6CC[C@]7(C)[C@@H](C8=CC(=O)OC8)CC[C@]7(O)C6CC[C@@H]5C4)O[C@@H]3C)O[C@@H]2C)C[C@H](O)[C@@H]1O (stereo partly drawn),score,[1],1.05
same,rescue above control,[2],-1.72
same,cytochrome c release ratio,[3],1.31
same,inhibition of aggregation,[4],76%
same,glutamate uptake change,[5],5.63%
same,inclusion score,[6],2
same,aggregation suppression score,[7],0.858
same,activity remaining,[8],121% (inactive)
CNC(C)[C@@H]1CC[C@@H](N)[C@@H](OC2[C@@H](N)C[C@@H](N)[C@H](OC3OC[C@](C)(O)[C@H](NC)[C@H]3O)[C@H]2O)O1 (stereo partly drawn),parasite load remaining,[9],99.6% (inactive) and 66.4% (inactive)
same,viability,[9],74.9% and 95.7%
same,activity remaining,[8],116% (inactive)
same,fold change,[10]; stronger effect = lower value,0.833 (inactive)
same,fold change,[10]; [16],0.842
same,cell count,[10]; [17],10800
same,cell count,[10]; [18],13000
C[C@@H]1C(=O)OC2[C@H](O)C34[C@@H]5OC(=O)[C@@]3(O[C@@H]3OC(=O)[C@H](O)[C@@]34[C@H](C(C)(C)C)[C@H]5O)[C@]21O (stereo partly drawn),parasite load remaining,[9],84.4% (inactive)
same,viability,[9],70.9%
same,activity remaining,[8],116% (inactive)
COc1ccc2c(c1OC)C(=O)O[C@H]2[C@H]1c2cc3c(cc2CCN1C)OCO3,inhibition,[11],-1.71%
same,score,[1],1.46
same,rescue above control,[2],-6.7
same,cytochrome c release ratio,[3],1.06
same,inhibition of aggregation,[4],71.9%
same,glutamate uptake change,[5],13.5%
same,inclusion score,[6],2
same,aggregation suppression score,[7],1.24
same,parasite load remaining,[9],124% (inactive)
same,viability,[9],70.9%
same,activity remaining,[8],127% (inactive)
same,luciferase signal,[12],76 AU (inactive)
CC1(C)N([O-])[N+](=O)C1(C)Br (stereo not drawn),activity remaining,[8],96.6% (inactive)
same,luciferase signal,[12],44 AU (inactive)
O=C(NC(=O)c1ccccc1Cl)Nc1ccc(OC(F)(F)F)cc1,activity remaining,[8],118% (inactive)
same,luciferase signal,[12],68 AU (inactive)
C=C1C2CC[C@H]3[C@]4(C)C[C@H](OC5OC(CO)C(OS(=O)(=O)O)C(OS(=O)(=O)O)C5OC(=O)CC(C)C)C[C@@H](C(=O)O)[C@H]4CC[C@]3(C2)[C@H]1O (stereo partly drawn),fluorescence slope change,[13],23.6% (inactive)
same,inhibition,[11],13.1%
same,score,[1],1.67
same,rescue above control,[2],-8.48
same,cytochrome c release ratio,[3],1.3
same,inhibition of aggregation,[4],74.7%
same,glutamate uptake change,[5],4.94%
same,inclusion score,[6],2
same,aggregation suppression score,[7],1.68
same,survival,[14],8.25 (inactive)
same,activity remaining,[8],102% (inactive)
same,luciferase signal,[12],160 AU (inactive)
c1cc2c(cc1[C@H]1OC[C@H]3[C@@H]1CO[C@H]3c1ccc3c(c1)OCO3)OCO2,activity remaining,[8],120% (inactive)
same,luciferase signal,[12],52 AU (inactive)
COc1ccc2c(c1)[C@]13CCCC[C@H]1[C@H](C2)N(C)CC3,inhibition,[11],-11.5%
same,score,[1],1.32
same,rescue above control,[2],-2.69
same,cytochrome c release ratio,[3],0.98
same,inhibition of aggregation,[4],78.2%
same,glutamate uptake change,[5],6.18%
same,inclusion score,[6],2
same,aggregation suppression score,[7],1.29
same,parasite load remaining,[9],84.3% (inactive)
same,viability,[9],71.2%
same,activity remaining,[8],115% (inactive)
CCC(C)C(=O)O[C@H]1[C@H](O)C2C(CN3CC(C)CCC3[C@@]2(C)O)C2C[C@]34O[C@]5(O)C(OC(=O)C(C)(O)C(C)O)CC[C@@]3(C)C5C(OC(C)=O)[C@@H](OC(C)=O)C4[C@@]21O (stereo partly drawn),inhibition,[11],19.1%
same,score,[1],1.45
same,rescue above control,[2],-3.98
same,cytochrome c release ratio,[3],1
same,inhibition of aggregation,[4],1.96%
same,glutamate uptake change,[5],2.79%
same,inclusion score,[6],2
same,aggregation suppression score,[7],1.75
same,parasite load remaining,[9],75% (inactive)
same,viability,[9],68.5%
same,activity remaining,[8],107% (inactive)
CC[C@]12CCCN3CCc4c(n(c5ccccc45)[C@](O)(C(=O)OC)C1)[C@@H]32,survival,[14],6.25 (inactive)
same,activity remaining,[8],115% (inactive)
CC12CCCCC1(Br)[N+](=O)N2[O-] (stereo not drawn),activity remaining,[8],108% (inactive)
same,luciferase signal,[12],64 AU (inactive)
O=C1OCCN1/N=C/c1ccc([N+](=O)[O-])o1,parasite load remaining,[9],1.08% (active) and 4.96% (inactive)
same,viability,[9],58.1% and 96.5%
same,activity remaining,[8],104% (inactive)
same,fold change,"[10]; stronger effect = lower value, cell number ratio, induced over uninduced",0.857 (inactive)
same,fold change,[10]; [16],1.85
same,cell count,[10]; [17],9350
same,cell count,[10]; [18],10900
COc1ccc2c(c1OC)C(=O)O[C@@H]2[C@@H]1c2cc3c(cc2CCN1C)OCO3,parasite load remaining,[9],190% (inactive)
same,viability,[9],68.5%
same,activity remaining,[8],113% (inactive)
O=C(O)C1CCNCC1,remaining activity,[15],111% (inactive)
CC1(C)C2C[C@@H](O)[C@]3(C)C(CC[C@@]4(C)[C@H](c5ccoc5)OC(=O)[C@H]5O[C@]543)[C@@]2(C)[C@@H](O)C[C@H]1O (stereo partly drawn),activity remaining,[8],124% (inactive)
same,luciferase signal,[12],32 AU (inactive)
Cc1ccccc1N1CCN(S(=O)(=O)C[C@@]23CC[C@H](CC2NC(=O)[C@H](N)CCS(C)(=O)=O)C3(C)C)CC1 (stereo partly drawn),remaining activity,[15],121% (inactive)
